Potency and viability data for 20 compounds are collected here from PubChem BioAssay (NCATS).

Experiment [1] can be described thus: BET inhibitor-based combinations targeting novel dependencies in MECOM-rearranged (r) AML: SET-2 cell line (AID 2202231). Also: nearly all actives have a fitted effect of over 35% in size. Also: potency is read from the fitted curve at half-maximal effect.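 As to viability: plate controls were DMSO treated cells for no effect and wells without cells for full effect.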 Particulars: SET-2 AML cells viability, CellTiter-Glo luminescence, 48 h; viability: hits give low values, concentration not given here. The method, boiled down:
(§1)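 Here, 11-point titrations of each agent were applied to 500 seeded cells and incubated 48 hr; CellTiter-Glo signal, scaled against DMSO and empty wells, was integrated as AUC, then Z-scored within the individual line.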

Experiment [2] can be described thus: BET inhibitor-based combinations targeting novel dependencies in MECOM-rearranged (r) AML: OCI-AML3 cell line (AID 2202232). Also: nearly all actives have a fitted effect of over 35% in size. Also: potency is read from the fitted curve at half-maximal effect. Particulars: Potency: OCI-AML3 viability. The method, boiled down: as §1
Experiment [3] can be described thus: BET inhibitor-based combinations targeting novel dependencies in MECOM-rearranged (r) AML: MV-4-11 cell line (AID 2202233). Also: nearly all actives have a fitted effect of over 45% in size. Also: potency is read from the fitted curve at half-maximal effect. Summed up:
(§2)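 Normalized to DMSO and empty-well controls, the luminescence data from CellTiter-Glo after 48 hr drug exposure were fitted across 11 concentrations. Reported metrics are area under the dose-response curve and its Z-transformed form.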

The nature of experiment [4]: BET inhibitor-based combinations targeting novel dependencies in MECOM-rearranged (r) AML: HNT-34 cell line (AID 2202234). Also: nearly all actives have a fitted effect of over 35% in size. Also: potency is read from the fitted curve at half-maximal effect. Summed up: as §2
A short description of experiment [5]: BET inhibitor-based combinations targeting novel dependencies in MECOM-rearranged (r) AML: AML-191 cell line (AID 2202236; also: nearly all actives have a fitted effect of over 35% in size; also: potency is read from the fitted curve at half-maximal effect). The method, boiled down: as §1
Experiment [6] is described as follows: BET inhibitor-based combinations targeting novel dependencies in MECOM-rearranged (r) AML: AML-194 cell line (AID 2202237; also: nearly all actives have a fitted effect of over 40% in size; also: potency is read from the fitted curve at half-maximal effect). Summed up: as §1
Experiment [7] can be described thus: BET inhibitor-based combinations targeting novel dependencies in MECOM-rearranged (r) AML: UCSD-AML1 cell line (AID 2202235).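 Also: series mostly up to about 46 µM; plate controls were DMSO vehicle wells for no effect and blank wells for full effect; nearly all actives have a fitted effect of over 40% in size.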 Summed up:
as §2

Several values for one entry are separate records, joined by “and”; a condition that tells them apart may be missing. Equal entries are not always repeated. Inconclusive results are not listed. Unmarked numbers belong to inactive results. Activity calls are given as the source filed them. Calls follow the shape of the dose curve; as a rule, active = well fitted curve in the direction sought with a large enough effect; inconclusive = small, poorly fitted or top-dose-only effect, or another doubt; inactive = no such curve, though single readings can be large; an effect the other way counts as inactive or inconclusive.

Take `CCN1CCN(Cc2ccc(-c3cc4c(N[C@H](C)c5ccccc5)ncnc4[nH]3)cc2)CC1`: the Potency in experiment [1] was 23500 nM (active); in experiment [2], 20900 nM (active); in experiment [3] it was 2630 nM (active); in experiment [4], 2630 nM (active); in experiment [5] it was 18600 nM (active); in experiment [6], 26300 nM (active).
In the case of `CN1C(C(=O)Nc2ccccn2)=C(O)c2sccc2S1(=O)=O`, in experiment [1], the viability is 113%. For the same compound, the Potency entry in experiment [2], in experiment [3], in experiment [4], in experiment [5] and in experiment [6] was “inactive” throughout.
Turning to `C/C(=N\NC(=O)c1cccc(S(=O)(=O)N2CCOCC2)c1)c1cc(Cl)ccc1O`, the Potency is 6610 nM (active) in experiment [1]; 1860 nM (active) in experiment [2]; 5900 nM (active) in experiment [3]; 2950 nM (active) in experiment [4]; 2090 nM (active) in experiment [5]; 4170 nM (active) in experiment [6].
As for `O=C(O)CCNc1cc(N2CCc3ccccc3CC2)nc(-c2cccnc2)n1`, the viability in experiment [1] was 116%. In experiment [2], the Potency was 9340 nM (active). For the same compound, the Potency entry in experiment [3], in experiment [4], in experiment [7] and in experiment [6] was “inactive” each time.
`Cc1c(CN2CCC(Nc3ncnc4sc(CC(F)(F)F)cc34)CC2)ccc2c1cc(C#N)n2Cc1cn[nH]c1`: the Potency in experiment [1] is 3320 nM (active); in experiment [2], 13200 nM (active); in experiment [3], 3320 nM (active); in experiment [4], 16600 nM (active); in experiment [5], 18600 nM (active); in experiment [6], 20900 nM (active).
In the case of `COc1cc(OC)cc(N2CCN(C(=O)Nc3nc4cc(F)ccc4nc3OC)CC2)c1`, the Potency in experiment [1] is 1320 nM (active); in experiment [2] it was 1050 nM (active); in experiment [3], 934 nM (active); in experiment [4], 833 nM (active); in experiment [5], 934 nM (active); in experiment [6] it was 1050 nM (active).
For `CC(C)(C)C(=O)OCOP(=O)(COCCn1cnc2c(N)ncnc21)OCOC(=O)C(C)(C)C`, the Potency was 4680 nM (active) in experiment [1]; 525 nM (active) in experiment [2]; 209 nM (active) in experiment [3]; 2630 nM (active) in experiment [4]; 1660 nM (active) in experiment [5]; 2950 nM (active) in experiment [6].
Turning to `C=CC(=O)Nc1cccc(Oc2nc(Nc3ccc(N4CCN(C)CC4)c(F)c3)nc3[nH]ccc23)c1`, the Potency was 14800 nM (active) in experiment [1]; 8330 nM (active) in experiment [2]; 742 nM (active) in experiment [3]; 1320 nM (active) in experiment [4]; 5900 nM (active) in experiment [5]; 6610 nM (active) in experiment [6].
`C=CC(=O)N1CC/C(=C\c2ccc(F)c([N+](=O)[O-])c2)C(=O)/C(=C/c2ccc(F)c([N+](=O)[O-])c2)C1`: the Potency in experiment [1] was 148 nM (active); in experiment [2] it was 52.5 nM (active); in experiment [3], 59 nM (active); in experiment [4], 186 nM (active); in experiment [5] it was 209 nM (active); in experiment [6] it was 372 nM (active).
As for `COc1ccc2c(c1)c(C1=C(c3c[nH]c4ccccc34)C(=O)NC1=O)cn2CCCN(C)C`, the Potency in experiment [1] is 23500 nM (active); in experiment [2] it was 20900 nM (active); in experiment [3], 372 nM (active); in experiment [4], 16600 nM (active); in experiment [5] it was 23500 nM (active); in experiment [6], 23500 nM (active).
On to `O=C(O)CNC(=O)c1nc(Cl)c2ccccc2c1O`, for which the viability in experiment [1] was 122%. Further, the Potency result in experiment [2], in experiment [3], in experiment [4], in experiment [5] and in experiment [6] was “inactive” in each case.
Turning to `CC1(C)OC2=C(C(=O)c3ccccc3C2=O)[C@H](NCc2ccccc2)[C@@H]1O`, the Potency in experiment [1] was 6610 nM (active); in experiment [2], 11800 nM (active); in experiment [3] it was 8330 nM (active); in experiment [4], 7420 nM (active); in experiment [5], 7420 nM (active); in experiment [6] it was 7420 nM (active).
As to `COc1ncc(-c2ccc3nccc(-c4ccnnc4)c3c2)cc1NS(=O)(=O)c1ccc(F)cc1F`, the Potency was 332 nM (active) in experiment [1]; 83.3 nM (active) in experiment [2]; 105 nM (active) in experiment [3]; 263 nM (active) in experiment [4]; 209 nM (active) in experiment [5].
On the same counts, the results for `CCCS(=O)(=O)c1nc(NC2CC2)cc(-c2ccc3c(ccn3C3CC(C)(C)NC(C)(C)C3)c2)n1` are 2210 nM (active), 2780 nM (active), 2480 nM (active), 3120 nM (active) and 3120 nM (active).
In the case of `CC(C)(C)NC(=O)c1cncn1C1CCN(c2ccc(-c3nnc(C(F)(F)F)o3)cn2)CC1`, the Potency in experiment [1] is 16600 nM (active); in experiment [2] it was 1050 nM (active); in experiment [3], 5250 nM (active); in experiment [4], 4680 nM (active); in experiment [5] it was 13200 nM (active).
As for `O=C(O)c1cccnc1`, the viability in experiment [1] is 118%. Also, the Potency entry in experiment [2], in experiment [3], in experiment [4], in experiment [5] and in experiment [6] was “inactive” throughout.
For the compound `O=C1NC(=O)/C(=C/c2ccc3nccc(-c4ccncc4)c3c2)S1`, the Potency in experiment [1] was 14800 nM (active); in experiment [2] it was 1050 nM (active); in experiment [3], 833 nM (active); in experiment [4], 1050 nM (active); in experiment [5] it was 934 nM (active).
With `CCN[C@H]1C[C@H](C)S(=O)(=O)c2sc(S(N)(=O)=O)cc21`, in experiment [1], the viability was 114%. The Potency entry in experiment [2], in experiment [3], in experiment [4], in experiment [5] and in experiment [6] was “inactive” throughout.
`CCc1c(-c2ccccc2C)nc2c(C#N)c[nH]n2c1=O`: the viability in experiment [1] is 112% and 125%. Besides, the Potency entry in experiment [2], in experiment [3], in experiment [4], in experiment [5] and in experiment [6] was “inactive” each time.
As for `CNC1CCCN(c2c(F)cc3c(=O)c(C(=O)O)cn(C4CC4)c3c2OC)C1` (stereo unspecified), the viability in experiment [1] is 112%. For the same compound, the Potency result in experiment [2], in experiment [3], in experiment [4], in experiment [5] and in experiment [6] was “inactive” throughout.
